Hits are enriched below; roughly 19% of the tested compounds scored in any of these assays.
IL-1B inflam inh: inhibitors of inflammasome signaling (IL-1 beta secretion); 360,000 compounds, 4.7% hits; activity change, % at 57.5 µM; AID 743279; THP-1 LPS/ATP IL-1B secretion, AlphaLISA, 16 h; hits give low values; in the data active means activity change below about -50%; inconclusive means mostly about -30% to -49%; further: on the % scale 0 is the no-effect control and ±100 the full control effect
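Secreted IL-1B measured by AlphaLISA bead assay after 16 h compound exposure of THP-1 cells; compounds (final up to 57.5 uM) added 1 h before LPS (250 ng/mL) and ATP (1.25 mM) stimulation; lower signal means less secretion.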
MCF10A rerep: induces DNA re-replication in MCF 10a normal breast cells; 350,000 compounds, 2.9% hits; MCF 10A DNA re-replication, Hoechst nuclear intensity, 48 h; Potency, µM (top dose mostly 46.1 µM), for the others: at the highest dose activity, positive = re-replication, most hits filed as activators; further: potency means the concentration at half of the fitted maximal effect; % of control where 0% means no effect; nearly all actives have a fitted effect of over 50% in size
DT40 TDP1 CPT: DT40-hTDP1 cell growth loss with CPT; 420,000 compounds, 12% hits; chicken DT40 Tdp1-/-;hTDP1 cells + 20 nM CPT, ATP luminescence, 48 h; Potency, µM (highest dose often 46.2 µM), without a hit: at the highest dose activity change, negative = growth inhibition, actives largely listed as inhibitors; further: potency means the concentration at half of the fitted maximal effect; on the % scale 0 is the no-effect control and ±100 the full control effect; nearly all actives have a fitted effect of over 55% in size
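Chicken DT40 Tdp1-/- cells stably complemented with human TDP1 were seeded at 400 cells/well in medium containing 20 nM camptothecin, exposed to pin-transferred compounds, and grown at 37 °C for at least 48 hr. Viability was read as ATP luminescence.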
SW480 rereplic: inducers of DNA re-replication in SW480 colon cancer cells; SW480 DNA re-replication, Hoechst DNA content imaging, 48 h; 340,000 compounds, 1.8% hits; Potency, µM (doses to about 46.1 µM), for inactives: at the top dose re-replication activation, hits mostly activators; AID 624297; further: potency means the concentration at half of the fitted maximal effect; % of control where 0% means no effect; nearly all actives have a fitted effect of over 55% in size
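Treated cells incubate 48 hr (37 C, 5% CO2), are stained 40 min with Hoechst, and nuclear fluorescence is enumerated; a rise in nuclei with high DNA signal marks re-replication.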
TDP1 cell noCPT: qHTS for Inhibitors of human tyrosyl-DNA phosphodiesterase 1 (TDP1): qHTS in cells in absence of CPT. AID 686978, 2013. DT40 Tdp1-/- hTDP1 cells, no CPT, ATP luminescence, 48 h. 420,000 compounds, 15% hits. Potency, µM (series often up to 46.2 µM), for the others: at the top dose activity change, negative = growth inhibition, most hits filed as inhibitors; further: potency means the concentration at half of the fitted maximal effect; on the % scale 0 is the no-effect control and ±100 the full control effect; nearly all actives have a fitted effect of over 55% in size
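Chicken DT40 Tdp1-/- cells stably complemented with human TDP1 were seeded at 400 cells/well with DMSO in place of 20 nM camptothecin. After compound pinning, cells grew at least 48 hr at 37 °C; viability read by CellTiter-Glo luminescence.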
BCR signal inh: chronic active BCR signaling inhibition; Potency, µM (doses to about 46.1 µM), without a hit: top-dose activity change, negative = inhibition, hits mostly inhibitors; AID 493014; 340,000 compounds, 0.05% hits; ABC-DLBCL IkBa-CBG/CBR reporter, luminescence ratio, 4 h; active means well fitted inhibition curve with a large enough effect in the signal ratio, with a control signal flat, not every such curve was filed as active; inconclusive means small, poorly fitted or top-dose-only effect, or effect the other way, or a change in a side signal; the % refers to the signal ratio;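 further: potency means the concentration at half of the fitted maximal effect; plate controls were basal doxycycline-induced cells for no effect and cells given 10 µM MG132 for full effect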
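Cell line TMD8 (human ABC DLBCL), stably expressing tet-inducible CBG68-IkBa fusion and CBR; IMDM/0.5% FBS; cpd up to 46 uM; dox induction, 4 h, 37C/5% CO2; dual luminescence; green/red ratio; MG132 control.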
An asterisk follows results filed as active; u = inconclusive; x = not tested or not shown; ! = repeats disagree; [ ] = dose if it differs, or a comment. Unless noted, the call rests on the fitted dose curve; in most records, active means well fitted curve in the direction sought with a large enough effect; inconclusive means small, poorly fitted or top-dose-only effect, or another doubt; inactive means no such curve, though single readings can be large; an effect the other way counts as inactive or inconclusive.

SMILES | IL-1B inflam inh | MCF10A rerep | DT40 TDP1 CPT | SW480 rereplic | TDP1 cell noCPT | BCR signal inh
COc1cccc(C2=CC(c3cccs3)n3nnnc3N2)c1 (configuration not stated) | 0 | 4.1µM* | 2.3µM* | 5.8µM* | 3.3µM* | u
CCn1c(CN2CCC(C)CC2)nc2cc(NC(=O)COc3ccc([N+](=O)[O-])cc3)ccc21 | x | x | -20% | x | -19% | x
CO[C@@H]1CN(C)C(=O)c2ccc(NC(=O)c3ccccc3F)cc2OC[C@@H](C)N(CC2CCOCC2)C[C@@H]1C | 0 | x | -6% | x | -7% | x
CC(C)C1C(=O)N(Cc2cn(CCC3OCCO3)nn2)CCS(=O)(=O)N1Cc1ccc(-c2ccncc2)cc1 (configuration not stated) | 18 | x | -27% | x | -28% | x
NC(=O)C(=O)N/N=C/c1cccc(C(F)(F)F)c1 | -1 | 1% | -4% | -1% | 12% | 1%
Cc1onc(-c2c(F)cccc2Cl)c1C(=O)OCC(=O)NC(=O)NCC(C)C | -19 | u | -23% | -1% | 7.3µM* | -6%
COc1ccc(NN=Nc2nc3c([nH]2)c(=O)n(C)c(=O)n3C)cc1 | 28 | 8% | 21µM* | 0% | u | u
Cc1ccccc1-c1cncnc1NCCN1CCOCC1 | x | x | 2.9µM* | x | 3.3µM* | x
Fc1ccc(CSc2nc3ccccc3[nH]2)c2ccccc12 | 2 | u | u | -1% | 21µM* | -23%
COC(=O)c1ccc(C(=O)OC)c(NC(=S)N2CCN(c3ccccn3)CC2)c1 | 9 | -8% | -6% | -8%[1.84 µM] | -12% | 0%
COc1ccc(C2CC(C(F)(F)F)n3nc(C(=O)NCc4c(C)nn(C)c4C)c(Cl)c3N2)cc1 (configuration not stated) | -11 | 0% | 1.3µM* | -4% | 5.2µM* | u
O=C(Nc1cccc(F)c1)N1CCC2(CCNCC2)CC1 | x | x | -26% | x | u | x
CCCCN(C)C(=O)c1ccc(Nc2nc(C(N)CCc3ccccc3)cs2)nc1 (configuration not stated) | -11 | x | 15µM* | x | 21µM* | x
CCOc1cccc(-c2c(C(=O)N/N=C(\C)c3ccccn3)nnn2-c2nonc2N)c1 | 48 | 1% | 2.3µM* | 5% | 1.6µM* | -26%
CC(c1ccccc1)N(CCC(c1ccccc1)C1CCOC(C)(C)C1)C(=O)c1ccco1 (configuration not stated) | 0 | 16µM* | u | -2% | 18µM* | u
c1ccc(-c2nc(N3CCNCC3)nc3ccccc23)cc1 | u | 0.71µM* | u | 23µM* | u | 6%
O=C(CCSc1ccccc1)Nc1ccc(S(=O)(=O)Nc2ncccn2)cc1 | 34 | -4% | 1% | 12% | -17% | 0%
O[C@@H]([C@H](O)[C@H](O)CBr)[C@H](O)CBr | 29 | 7% | 18µM*! | u | 12µM*! | x
C=CCn1c(CSCc2ccc(Cl)cc2Cl)nnc1SCC(=O)Nc1ccc(C(=O)O)cc1 | 28 | -9% | -11% | 11% | -22% | -4%
Cc1ccc(C)c(C(=O)CCC(=O)Nc2ccc(N3CCN(C)CC3)cc2C)c1 | -10 | u | u | 119% | -13% | 0%
COc1ccccc1C(=O)NNC(=S)NC(=O)c1cc(OC)c(OC)c(OC)c1 | 122 | u | 18µM* | u | 6.5µM* | u
CCCCOc1ccc(C2c3c(-c4ccccc4O)n[nH]c3C(=O)N2Cc2ccncc2)cc1OC (configuration not stated) | x | x | u | x | 23µM* | x
O=c1oc(-c2cccc(Cl)c2)nc2c1cnn2-c1ccccc1 | 17 | 10% | u | -4% | u | -5%
